This is an account of results in the supplement of paper PMC12819154, “High-throughput peptide-centric local stability assay extends protein–ligand identification to membrane proteins, tissues and bacteria” (Nature Structural & Molecular Biology, 2025).

Compound in the experiment: Nc1ncnc2c1ncn2[C@@H]1O[C@H](COP(=O)(O)OP(=O)(O)OP(=O)(O)O)[C@@H](O)[C@H]1O [adenosine 5'-triphosphate]
The experiment can be described thus: log2 fold change of tryptic peptide abundance, ligand vs vehicle (limited proteolysis) (log2 ratio); higher = more trypsin-susceptible (destabilized). To be noted: ligand concentration: 5 mM; sample: E. coli desalted lysate; replicate design: treated before aliquoting. The protocol: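 HT-PELSA: desalted E. coli K-12 BW25113 lysate (with 12 mM MgCl2) incubated with 5 mM ATP (pH 7) or water for 30 min at 25 C, then a 4 min trypsin pulse at 22 C. Peptides were quantified by DIA-MS (4 replicates). Value is the peptide log2 fold change (treated/control); negative = stabilized. Scale: negative = ligand-stabilized region.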
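Also: lysate desalted by size exclusion to strip endogenous ATP, peptide intensities built from DIA-NN precursor signals, and peptides missing any value discarded before comparison.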

Sequence of UniProt P0A8F8 (P0A8F8 whole entry): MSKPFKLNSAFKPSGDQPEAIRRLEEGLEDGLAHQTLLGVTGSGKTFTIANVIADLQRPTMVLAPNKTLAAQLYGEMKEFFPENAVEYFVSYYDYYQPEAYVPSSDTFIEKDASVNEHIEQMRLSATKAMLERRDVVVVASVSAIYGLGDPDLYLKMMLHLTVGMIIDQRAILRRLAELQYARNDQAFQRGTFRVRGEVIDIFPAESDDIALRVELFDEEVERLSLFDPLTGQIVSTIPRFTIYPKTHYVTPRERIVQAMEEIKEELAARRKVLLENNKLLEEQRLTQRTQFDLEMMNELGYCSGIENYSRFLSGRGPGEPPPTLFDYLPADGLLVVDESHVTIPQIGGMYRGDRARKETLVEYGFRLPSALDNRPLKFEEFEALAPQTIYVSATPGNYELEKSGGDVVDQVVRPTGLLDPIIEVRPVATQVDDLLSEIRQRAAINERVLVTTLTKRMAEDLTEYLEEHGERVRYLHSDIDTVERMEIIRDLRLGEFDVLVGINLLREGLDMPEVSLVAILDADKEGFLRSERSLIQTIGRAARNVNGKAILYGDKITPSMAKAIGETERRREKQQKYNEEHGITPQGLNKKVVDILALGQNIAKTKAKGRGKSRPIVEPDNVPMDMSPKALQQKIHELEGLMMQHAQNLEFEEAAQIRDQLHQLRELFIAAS
Sequence of UniProt P33029 (P33029 whole entry): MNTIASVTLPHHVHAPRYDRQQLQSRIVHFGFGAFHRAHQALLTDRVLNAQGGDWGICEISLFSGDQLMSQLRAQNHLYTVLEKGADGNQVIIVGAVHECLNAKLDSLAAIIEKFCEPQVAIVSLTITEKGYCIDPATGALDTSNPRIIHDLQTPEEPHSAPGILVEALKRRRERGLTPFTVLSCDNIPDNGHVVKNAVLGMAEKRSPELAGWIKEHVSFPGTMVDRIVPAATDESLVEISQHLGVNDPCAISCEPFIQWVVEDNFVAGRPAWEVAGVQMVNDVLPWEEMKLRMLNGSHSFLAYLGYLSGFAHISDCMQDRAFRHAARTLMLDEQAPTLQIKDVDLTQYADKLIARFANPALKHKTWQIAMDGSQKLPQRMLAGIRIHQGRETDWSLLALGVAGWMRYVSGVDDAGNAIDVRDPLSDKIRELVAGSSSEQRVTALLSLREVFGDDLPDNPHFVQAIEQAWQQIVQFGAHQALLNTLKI
Sequence of UniProt P20966 (P20966 whole entry): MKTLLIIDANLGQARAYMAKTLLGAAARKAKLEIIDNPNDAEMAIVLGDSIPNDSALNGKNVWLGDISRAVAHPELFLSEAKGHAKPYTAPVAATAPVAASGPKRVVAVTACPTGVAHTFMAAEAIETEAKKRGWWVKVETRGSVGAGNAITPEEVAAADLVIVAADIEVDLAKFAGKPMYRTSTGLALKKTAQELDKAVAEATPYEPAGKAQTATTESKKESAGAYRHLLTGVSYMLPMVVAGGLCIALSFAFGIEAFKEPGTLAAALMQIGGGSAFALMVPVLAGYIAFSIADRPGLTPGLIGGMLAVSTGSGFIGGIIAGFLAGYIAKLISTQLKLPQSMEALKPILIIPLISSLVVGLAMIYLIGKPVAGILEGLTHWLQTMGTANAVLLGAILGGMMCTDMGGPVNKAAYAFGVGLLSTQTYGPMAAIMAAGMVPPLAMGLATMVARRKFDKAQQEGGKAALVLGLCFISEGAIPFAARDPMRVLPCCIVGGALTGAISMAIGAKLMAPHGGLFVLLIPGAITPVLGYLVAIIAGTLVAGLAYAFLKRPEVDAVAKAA
Sequence of UniProt P0AEE1 (P0AEE1 whole entry): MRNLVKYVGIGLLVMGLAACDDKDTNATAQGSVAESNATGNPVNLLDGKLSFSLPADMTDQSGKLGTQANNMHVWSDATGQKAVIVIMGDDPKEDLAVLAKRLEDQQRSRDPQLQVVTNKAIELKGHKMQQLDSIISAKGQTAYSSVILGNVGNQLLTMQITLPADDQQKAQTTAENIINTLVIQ
Sequence of UniProt P45577 (P45577 whole entry): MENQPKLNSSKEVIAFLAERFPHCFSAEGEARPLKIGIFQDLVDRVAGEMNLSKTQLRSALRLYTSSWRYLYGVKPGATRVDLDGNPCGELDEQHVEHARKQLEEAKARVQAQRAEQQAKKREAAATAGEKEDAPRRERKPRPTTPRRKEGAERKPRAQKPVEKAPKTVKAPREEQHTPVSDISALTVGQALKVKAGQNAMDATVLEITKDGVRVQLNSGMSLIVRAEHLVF
Sequence of UniProt P29131 (P29131 whole entry): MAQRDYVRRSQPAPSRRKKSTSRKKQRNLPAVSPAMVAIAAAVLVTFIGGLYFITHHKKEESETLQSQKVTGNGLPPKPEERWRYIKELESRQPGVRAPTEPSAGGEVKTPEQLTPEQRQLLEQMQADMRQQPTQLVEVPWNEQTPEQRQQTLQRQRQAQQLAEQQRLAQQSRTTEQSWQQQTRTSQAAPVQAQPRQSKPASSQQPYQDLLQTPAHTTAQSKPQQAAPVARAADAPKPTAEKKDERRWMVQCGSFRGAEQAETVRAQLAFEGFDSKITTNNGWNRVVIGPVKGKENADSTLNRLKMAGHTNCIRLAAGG
Sequence of UniProt P10443 (P10443 whole entry): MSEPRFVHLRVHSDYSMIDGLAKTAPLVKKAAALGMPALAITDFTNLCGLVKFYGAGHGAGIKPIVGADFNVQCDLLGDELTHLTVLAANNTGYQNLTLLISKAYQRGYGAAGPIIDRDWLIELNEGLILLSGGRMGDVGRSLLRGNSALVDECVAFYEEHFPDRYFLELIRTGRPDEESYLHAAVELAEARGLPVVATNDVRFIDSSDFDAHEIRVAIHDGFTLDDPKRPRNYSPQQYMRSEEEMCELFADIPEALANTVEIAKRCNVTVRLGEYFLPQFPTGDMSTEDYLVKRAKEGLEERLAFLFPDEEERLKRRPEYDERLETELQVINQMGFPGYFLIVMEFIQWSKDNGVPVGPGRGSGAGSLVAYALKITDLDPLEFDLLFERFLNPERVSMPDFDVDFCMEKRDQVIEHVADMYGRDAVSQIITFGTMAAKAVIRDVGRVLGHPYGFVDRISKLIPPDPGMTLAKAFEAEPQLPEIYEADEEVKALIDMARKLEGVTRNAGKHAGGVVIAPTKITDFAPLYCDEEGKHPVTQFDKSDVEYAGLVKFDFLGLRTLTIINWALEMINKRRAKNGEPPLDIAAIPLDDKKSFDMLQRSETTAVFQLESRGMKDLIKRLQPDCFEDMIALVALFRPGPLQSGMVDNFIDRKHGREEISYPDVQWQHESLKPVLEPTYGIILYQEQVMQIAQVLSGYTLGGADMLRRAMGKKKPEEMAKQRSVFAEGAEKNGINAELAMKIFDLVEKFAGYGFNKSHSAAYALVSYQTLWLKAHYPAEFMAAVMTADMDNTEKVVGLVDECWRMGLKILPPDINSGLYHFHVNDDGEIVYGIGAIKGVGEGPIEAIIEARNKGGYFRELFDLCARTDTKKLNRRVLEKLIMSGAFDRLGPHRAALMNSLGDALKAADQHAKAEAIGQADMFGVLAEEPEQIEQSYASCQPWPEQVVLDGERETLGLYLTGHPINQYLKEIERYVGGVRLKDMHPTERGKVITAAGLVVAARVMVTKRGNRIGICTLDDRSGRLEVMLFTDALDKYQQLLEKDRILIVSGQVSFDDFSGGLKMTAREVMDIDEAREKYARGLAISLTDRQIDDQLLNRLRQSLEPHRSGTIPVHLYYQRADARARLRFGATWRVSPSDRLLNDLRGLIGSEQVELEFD
Sequence of UniProt P25748 (P25748 whole entry): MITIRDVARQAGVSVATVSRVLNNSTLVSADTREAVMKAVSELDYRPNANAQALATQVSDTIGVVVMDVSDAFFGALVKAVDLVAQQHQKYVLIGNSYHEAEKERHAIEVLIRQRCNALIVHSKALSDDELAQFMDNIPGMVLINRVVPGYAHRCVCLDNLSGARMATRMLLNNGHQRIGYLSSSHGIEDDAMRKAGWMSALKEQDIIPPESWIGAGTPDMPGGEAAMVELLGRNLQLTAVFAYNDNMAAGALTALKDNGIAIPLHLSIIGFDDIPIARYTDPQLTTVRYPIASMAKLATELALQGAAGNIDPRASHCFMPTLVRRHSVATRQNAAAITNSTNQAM
Sequence of UniProt P15082 (P15082 whole entry): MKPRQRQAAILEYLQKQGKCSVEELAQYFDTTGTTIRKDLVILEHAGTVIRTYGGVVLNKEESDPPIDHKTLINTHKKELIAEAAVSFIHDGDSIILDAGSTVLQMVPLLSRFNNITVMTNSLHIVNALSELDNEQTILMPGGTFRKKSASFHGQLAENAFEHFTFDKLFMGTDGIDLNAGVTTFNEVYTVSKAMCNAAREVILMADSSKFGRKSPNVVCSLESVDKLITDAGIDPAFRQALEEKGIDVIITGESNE
Sequence of UniProt P38035 (P38035 whole entry): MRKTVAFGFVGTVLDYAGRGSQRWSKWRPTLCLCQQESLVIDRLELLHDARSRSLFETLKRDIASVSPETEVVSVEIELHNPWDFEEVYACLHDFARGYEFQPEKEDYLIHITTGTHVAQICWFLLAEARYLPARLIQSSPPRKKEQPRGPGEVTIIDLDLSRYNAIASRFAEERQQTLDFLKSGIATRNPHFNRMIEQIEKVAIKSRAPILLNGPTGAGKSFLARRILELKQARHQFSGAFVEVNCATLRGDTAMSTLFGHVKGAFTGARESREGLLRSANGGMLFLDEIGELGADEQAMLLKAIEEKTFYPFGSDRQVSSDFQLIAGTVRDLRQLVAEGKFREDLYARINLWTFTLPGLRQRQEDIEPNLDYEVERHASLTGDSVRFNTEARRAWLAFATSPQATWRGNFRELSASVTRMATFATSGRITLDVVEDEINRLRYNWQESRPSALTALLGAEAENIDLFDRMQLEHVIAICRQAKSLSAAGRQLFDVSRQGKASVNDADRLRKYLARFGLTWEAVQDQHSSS
Sequence of UniProt P75874 (P75874 whole entry): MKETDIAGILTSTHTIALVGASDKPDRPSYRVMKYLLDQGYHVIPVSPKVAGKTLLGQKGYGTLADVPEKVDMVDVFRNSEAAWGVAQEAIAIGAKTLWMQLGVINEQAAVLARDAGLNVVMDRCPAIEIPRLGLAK

For “UniProt P15373 (peptide sequence: SHAVLTTESK, peptide start residue: 7)”, the log2 fold change is -0.194.
For “UniProt P76010 (peptide sequence: FLNVSPTVER, peptide start residue: 213)”, the log2 fold change is -1.34.
As for “UniProt P25748 (peptide sequence: IGYLSSSHGIEDDAMRK, peptide start residue: 179)”, the log2 fold change was determined as 0.977.
For “UniProt P15082 (peptide sequence: QRQAAILEYLQK, peptide start residue: 5)” the value was 2.18.
On to “UniProt P10443 (peptide sequence: GLPVVATNDVR, peptide start residue: 193)”, for which the log2 fold change worked out at 0.539.
To “UniProt P0A698 (peptide sequence: SSLAFDTLYAEGQRR, peptide start residue: 38)” belongs 2.9; to “UniProt P04995 (peptide sequence: TDLGDNAAVPVK, peptide start residue: 288)”, 0.472.
To “UniProt P33029 (peptide sequence: AHQALLTDR, peptide start residue: 38)” belongs -0.503; to “UniProt P0ACW6 (peptide sequence: FMSLFDKHNK, peptide start residue: 19)”, -0.425.
Take “UniProt P08194 (peptide sequence: AEQELTAK, peptide start residue: 235)”: the log2 fold change is -0.739.
To “UniProt P45577 (peptide sequence: VAGEMNLSKTQLR, peptide start residue: 46)” belongs 0.623.
To “UniProt P37313 (peptide sequence: GTKDQIFNNPR, peptide start residue: 244)” belongs 1.01.
“UniProt P76245 (peptide sequence: TPFVAHPALHS, peptide start residue: 331)”: the log2 fold change was 1.1.
“UniProt P0C0T5 (peptide sequence: WTSAQLLRPQALDLVSR, peptide start residue: 130)”: the log2 fold change is 0.388.
For “UniProt P38035 (peptide sequence: APILLNGPTGAGK, peptide start residue: 209)” the value was -1.38; for “UniProt P39199 (peptide sequence: AWFCGHEFYVDER, peptide start residue: 97)”, 1.88; for “UniProt P76035 (peptide sequence: TIATFQAYLGHPVR, peptide start residue: 176)”, 0.609.
“UniProt P37349 (peptide sequence: LIAKGPEAEEALIAFR, peptide start residue: 217)”: the log2 fold change is 0.492.
“UniProt P23839 (peptide sequence: YLETYFRLPEQFR, peptide start residue: 31)”: the log2 fold change came out at 0.91.
“UniProt P42630 (peptide sequence: ITAWKGQEELLSK, peptide start residue: 129)”: the log2 fold change amounted to 0.565.
Turning to “UniProt P0AEE1 (peptide sequence: AIELKGHK, peptide start residue: 121)”, the log2 fold change worked out at 0.899.
As for “UniProt P77615 (peptide sequence: AIEELQYQPNKLAR, peptide start residue: 40)”, the log2 fold change was 0.358.
“UniProt P37769 (peptide sequence: LMANEWAK, peptide start residue: 171)”: the log2 fold change is -0.444.
“UniProt P0A8F8 (peptide sequence: AILYGDKITPSMAK, peptide start residue: 550)”: the log2 fold change is -0.631.
For “UniProt P75874 (peptide sequence: YLLDQGYHVIPVSPK, peptide start residue: 35)” the value was 0.437; for “UniProt P29131 (peptide sequence: MAGHTNCIR, peptide start residue: 306)”, -0.526; for “UniProt P37624 (peptide sequence: LFHIPEAEIPAR, peptide start residue: 376)”, -1.74.
As to “UniProt P20966 (peptide sequence: FAGKPMYR, peptide start residue: 175)”, the log2 fold change worked out at 1.06.
To “UniProt P26365 (peptide sequence: SATGASVWVLSNR, peptide start residue: 277)” belongs -0.606; to “UniProt P0ABM9 (peptide sequence: DEAQEQQFR, peptide start residue: 27)”, 0.867; to “UniProt Q46925 (peptide sequence: SQFAEAQR, peptide start residue: 53)”, -0.663.
